High-throughput results (PubChem)
Only a selection was taken, and hits are over-represented in it overall.
Pf Dd2 growth – Plasmodium falciparum Dd2 growth inhibition; P. falciparum Dd2 growth, SYBR Green, 72 h; Potency, µM (titrated, usually from 28.9 µM), without a hit: at the top dose activity, negative = inhibition, most hits filed as inhibitors; hit rate 4.3% among 120,000; AID 1347417; active = well fitted inhibition curve with a large enough effect;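 also: plate controls were DMSO vehicle for no effect and reference drug for full effect; nearly all actives have a fitted effect of over 65% in size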
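Infected erythrocytes (Dd2, 0.3% parasitemia, 2.5% hematocrit final) are added to compound in RPMI-1640/Albumax II medium, grown 72 h at 37C in low oxygen, then lysed with saponin/Triton-X containing SYBR Green and read by fluorescence.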
Active calls of the source: *; i = inactive; [ ] = dose if it differs, or a comment. Potency is read from the fitted curve at half-maximal effect.

SMILES	Pf Dd2 growth
CN1CCCC(CN(CCc2ccccc2)C(=O)c2cc[n+]([O-])cc2)C1 (stereo unspecified)	-16%
CC(C)CN1CCN(C2CCOC3(CCN(C(=O)c4ccnn4C)CC3)C2)CC1 (stereo unspecified)	16%
COc1ccc(CNC(=O)CN2CC3CC(C2)[C@H]2CCCC(=O)N2C3)cc1 (stereo partly specified)	-8%
c1ccc(O[C@H]2COCCN(C3CCOCC3)C2)cc1	i
CCC1=Nc2cc(C(=O)NC3CCC(C)CC3)ccc2Sc2ccc(C)cc21 (stereo unspecified)	10µM*
c1ccc(Nc2cc3c(cn2)CN(Cc2cccs2)CCN3)cc1	7.9µM*
Cc1ccccc1C(=O)N1CCC(N2CCCCCC2=O)CC1	-4%[44.1 µM]
O=C(c1cccc(-n2cccn2)c1)N1CCOCC(O)(CN2CCCC2)C1 (stereo unspecified)	-23%
O=C(NC1CC1)C1CN(c2ccccc2)C(=O)N1 (stereo unspecified)	-2%[44.1 µM]
CCOc1ccc(S(=O)(=O)c2c(C(=O)c3ccc(CC)cc3)cnc3ccc(C)cc23)cc1	i
COCCN1CC(CO)C2(CCN(C(=O)COc3ccccc3)CC2)C1 (stereo unspecified)	-19%
c1cncc(Nc2cc3c(cn2)CN(CC2CCOCC2)CCN3)c1	-13%[44.1 µM]
COc1ccc(CC(=O)N2CCOC[C@H](Oc3ccc(OC)cc3)C2)cc1	-9%[44.1 µM]
Cc1oc(-c2ccccc2)nc1CN1CCCC(C(=O)NCCc2noc(-c3ccccc3)n2)C1 (stereo unspecified)	i
Cc1nc(-c2ccco2)cc([C@H]2CN3CC[C@H]2C[C@@H]3CNS(=O)(=O)c2cccs2)n1	7.1µM*
O=C(NCC(c1ccc(Cl)cc1)N1CCCCC1)c1ccc(F)cc1 (stereo unspecified)	-13%
CCN1C(=O)c2ccccc2Sc2ccc(NC(=O)Nc3ccccc3OC)cc21	25%
COc1cccc(C(=O)NCC2Cn3cccc3C(=O)N2CC(C)C)c1 (stereo unspecified)	i
CC(=O)c1ccc(NC(=O)OC[C@H]2C[C@@H]3CCN2C[C@@H]3c2cc(-c3cccs3)nn2C)cc1	-25%
COc1ccccc1CN1CCOc2cc([S+](=O)([O-])N(C)C)ccc2C1	i
O=C(O)c1ccc(CN2C[C@H](O)C[C@H]2c2nc(C3CC3)no2)cc1	-8%[44.1 µM]
O=C(NC1CCCCC1)c1ccc(Cn2c(SCc3ccccc3F)nc3cccnc32)cc1	i
COc1ccc(-n2cc(-c3ccc4c(c3)OCO4)n(CC(=O)Nc3cccc(C)c3)c2=O)cc1	13µM*
CN(C)CC1(O)CCC2(CCN(C(=O)CC3CCCC3)CC2)CC1	i
CN(C)S(=O)(=O)c1ccc(C(=O)N2CC(=O)Nc3ccc(Br)cc3C2c2ccc(F)cc2)cc1 (stereo unspecified)	0%
SMILES	Pf Dd2 growth
Cn1c(COc2cccc(CN3CCCC3)c2Cl)nnc1C1CC(N)C1 (stereo unspecified)	-14%
COC1CCN(S(=O)(=O)N2C[C@H](c3ccc(C)o3)[C@@H](N)C2)CC1	11µM*
COc1cc(NC(=O)c2cccc(F)c2)ccc1NC(=O)c1cc2ccccc2o1	6%
CC(C)(C)CN1CCC2(Cc3ccccc3CNC2=O)C1 (stereo unspecified)	-25%[44.1 µM]
COCCn1c(C)cnc1CCNC(=O)NCc1ccc(C)cc1	i
O=C(NC1CC1)c1ccccc1OC1CN(C2CCC2)C1	2.8µM*
CCN1CC(NC(=O)c2cccc(S(=O)(=O)N(C)CCO)c2)CC1=O (stereo unspecified)	-14%
OC[C@@H]1CN(C2CCCC2)C[C@H]1c1nc(-c2cccnc2)no1	-12%
CCSc1nn(CC(=O)Nc2ccc(C(=O)OC)cc2)c(N)c1S(=O)(=O)c1ccc(C)cc1	-15%
CC(C)NC(=O)NC[C@H]1C[C@@H]2CCN1C[C@@H]2CN(C)Cc1ccccc1	-24%[44.1 µM]
Cc1noc(C)c1[S+](=O)([O-])N1CCC2(CC1)C(=O)NN=C2c1ccncc1	5%
CCCCC1CCC(C(=O)N2CC(=O)Nc3ccc(Br)cc3C2c2ccc(F)cc2)CC1 (stereo unspecified)	10µM*
COc1ccc(CN2CCNc3cc(Nc4ccccc4)ncc3C2)cc1O	i
CCS(=O)(=O)NCc1nc(-c2ccc(C)cc2)c(-c2ccccn2)[nH]1	-24%
Cc1cnc(CC2CCN(C(=O)c3nn(C)c4ccccc34)C2)n1CC1CC1 (stereo unspecified)	i
Cc1cccc(CN2CCOCCNC(=O)[C@H]3CCCC[C@H]32)c1	-14%
O=C(CC1CCCC1)N1[C@H]2CC[C@@H]1c1cnc(-c3ccccc3)nc1C2	13µM*
CCc1cccc(OCC(=O)c2ccc3c(c2)N(CC(=O)N(C)Cc2ccccc2)C(=O)CO3)c1	-19%
CC(=O)N1C[C@@H](C(=O)NCCc2ccc(Cl)cc2)[C@H](c2nc(C)no2)C1	11%
O=S(=O)(c1ccc(Cl)cc1)c1nc(-c2ccccc2Br)oc1NCc1ccccc1	10µM*
O=C(CCNc1c(-c2cccc(F)c2)nc2cnccn12)NCC1CCCO1 (stereo unspecified)	i
Cn1cccc1CN1CCC2(CC1)C(=O)NCN2Cc1ccc(Cl)cc1	1%
CSc1ccc(NC(=O)c2cc3c(s2)CN(C2CC2)C3)cc1	10µM*
CCCNC(=O)N1CC(Oc2cccc(-c3nc(-c4ccccc4)no3)c2)C1	2µM*
COc1ccc(C(=O)N2CCC(Cc3nncn3Cc3ccccc3)C2)cc1 (stereo unspecified)	-18%
SMILES	Pf Dd2 growth
O=C(c1ccccc1OC1CCN(C2Cc3ccccc3C2)CC1)N1CCCCC1	-18%
COc1cc2c(cc1OCc1ccccc1)N(C(=O)c1ccc3[nH]ccc3c1)CC21CCN(C)CC1	-17%
O=C(c1cccnc1OC1CCN(S(=O)(=O)c2ccccc2)C1)N1CCOCC1 (stereo unspecified)	-23%
Cc1nc(-c2ccccc2)cc([C@H]2CN3CC[C@H]2C[C@@H]3CNC(=O)C(C)(C)C)n1	-1%[44.1 µM]
Cc1ccc(-n2nc3n(c2=O)CCN(C(=O)Cc2cccc(Cl)c2)C3)cc1	-12%
Cc1nc2c(c(-c3ccc(O)cc3)n1)CN(CC1CC1)CC2	i
Cc1ccccc1NC(=O)Cn1c(C)cc2nc3n(c(=O)c21)CCCCC3	-22%
COc1ccc(-c2nc3c(c(=O)[nH]2)CCN(C(=O)c2nccc4ccccc24)C3)cc1	5µM*
O=C(c1ccc2c(c1)OCO2)N1CCC2(CC1)N=C(c1ccc(Br)cc1)NO2	i
Cc1ccc(C(=O)NC[C@H]2C[C@@H]3CCN2C[C@@H]3c2cc(-c3ccc(F)cc3)nn2C)cc1	i
COc1ccc(C)cc1NC(=O)CC(=O)Nc1ccc2nc3n(c(=O)c2c1)CCCCC3	-13%
COc1ccc(CN2CCC3(C2)NC(=O)c2ccccc2CO3)cc1 (stereo unspecified)	-16%
COc1ccc(Nc2c3c(nc4ccccc24)CCC3)cc1Cl	i
Cc1ccc(CCNc2ncnc3onc(-c4ccc(Cl)cc4)c23)cc1	i
CC(C)C[C@@H]1N[C@H](C(=O)N2CCOCC2)Cc2cn(Cc3nccn3C)c3cccc1c23	11µM*
CCCC1=Nc2cc(C(=O)NC3CCCCC3)ccc2Sc2ccc(C)cc21	10µM*
Cn1ccc2c(C(=O)NCc3cccnc3)nc(-c3ccc(N4CCOCC4)cc3)cc21	-18%[44.1 µM]
O=C(Cc1ccccn1)N1CCN(c2nc3ncccc3o2)CC1	-16%[44.1 µM]
